Most compounds without a hit are left out; they make up all but 3.1% or so of the library.
MITF act: activators of MITF-driven TRPM1 promoter activity in SK-MEL-5 cells. SK-MEL-5 TRPM1-promoter luciferase, 24 h; % of positive control, neutral wells = 0. activation, % at 12.5 µM. 300,000 tested, 0.75% active. AID 588334;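 active = mean activation of at least 80% with every replicate also reaching 80%; inconclusive = mean reaches 80% but some replicate falls short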;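 also: 0% = neutral control wells and 100% = parthenolide positive control wells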
Rtt109 Vps75: blocks Candida albicans Rtt109/Vps75 acetyltransferase activity. Q5AAJ8. purified Rtt109/Vps75, ThioGlo CoA-SH fluorescence, 4 h. inhibition, % at 34.9 µM. 330,000 tested, 0.16% active. AID 540336;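 active = inhibition of at least 50% in every replicate; inconclusive = best replicate reaches 50% inhibition but some replicates fall short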
Target sequence (Q5AAJ8 whole entry, looked up): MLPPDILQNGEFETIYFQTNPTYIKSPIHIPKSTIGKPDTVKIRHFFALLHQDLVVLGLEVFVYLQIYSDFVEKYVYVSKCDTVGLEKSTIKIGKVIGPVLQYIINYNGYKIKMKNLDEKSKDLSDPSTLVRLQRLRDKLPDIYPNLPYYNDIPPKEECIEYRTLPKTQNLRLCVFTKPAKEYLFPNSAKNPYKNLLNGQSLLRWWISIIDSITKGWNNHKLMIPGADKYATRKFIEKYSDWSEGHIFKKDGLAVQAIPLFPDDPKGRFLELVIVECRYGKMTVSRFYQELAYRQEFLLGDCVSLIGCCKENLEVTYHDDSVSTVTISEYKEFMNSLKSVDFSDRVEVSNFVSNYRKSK
C2C12 statin: suppressors of simvastatin-induced myotoxicity in C2C12 myotubes | ATP luminescence, 48 h; scaled: DMSO 0, geranylgeraniol control 100 | rescue of ATP level, % at 7.49 µM | 330,000 tested, 0.78% active | AID 602340;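 active = mean ATP rescue above about 67%, or every replicate alone reaching that limit, limit read from the data, passing the limit was not always enough; inconclusive = no clear call, values can overlap the other calls; inactive = mean under the limit and some replicate under it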;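 also: myotubes were challenged with 10 µM simvastatin during compound exposure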
Wnt bcat act: Wnt/beta-catenin pathway activation. Wnt/beta-catenin reporter cell assay, activator, plate reader. activation, % at 9.35 µM. 300,000 tested, 1.2% active. AID 743398; in the data active = activation above about 30%, passing the limit was not always enough; inconclusive = no clear call, values can overlap the other calls;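 also: 0% = neutral control wells and 100% = positive control wells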
esBAF inh: SWI/SNF esBAF complex inhibition. mouse ES cells, Bmi1-luciferase knock-in reporter, 24 h; 100% = twice the neutral-well signal. reporter increase, % at 12.5 µM. 350,000 tested, 2% active. AID 602393; in the data active = activation above about 40%; inconclusive = no clear call, values can overlap the other calls;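 also: 0% = median of the plate's neutral control wells and 100% = double that signal; a rise in the Bmi1 reporter signal indicates esBAF inhibition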
Active calls of the source: *; ? = inconclusive; . = not tested or not shown; ! = a repeat was not active.

SMILES	MITF act	Rtt109 Vps75	C2C12 statin	Wnt bcat act	esBAF inh
Cc1ccc(C(=O)C2=C(O)C(=O)N(Cc3ccco3)C2c2ccc(N(C)C)cc2)o1 (configuration not stated)	-6.0	21.0	1.1	20.0	5.5
O=C(Nc1ccc(Br)cn1)c1ccc(Br)s1	20.8	7.6	-123.2	38.2*	45.1
C[C@H](NC(=O)[C@@H]1[C@@H](CO)[C@@H]2Cn3c(cccc3=O)[C@H]1N2Cc1ccccc1)c1ccccc1	.	.	-10.0	.	-6.0
CCCCn1cnc2c(SCCc3ccccc3)nc(N)nc21	12.9	-1.4	98.6*	-5.4	.
OC(c1cccc(Cl)c1)c1nc(-c2ccc3c(c2)OCO3)cs1 (configuration not stated)	.	.	14.7	9.5	1.6
CCCCN(C(=O)Cc1cccs1)c1nnc(-c2cccnc2)s1	99.5*	9.1	.	5.4	59.6*
COc1ccc(CCNC(=O)c2cnn(-c3ccc(C)c(C)c3)c2NC(=O)c2ccco2)cc1OC	-8.8	-7.0	-1.8	.	-8.5
O=C(C[C@@H]1CC[C@H](NC(=O)Nc2ccccc2F)[C@H](CO)O1)NCc1ccc(Cl)cc1	.	.	1.8	.	2.0
Cc1ccc(OCc2cc(C(=O)NCC3COCCO3)no2)cc1C (configuration not stated)	7.0	-0.3	.	0.3	.
C[C@@H]1CN([C@H](C)CO)C(=O)c2cc(NC(=O)CCC(F)(F)F)ccc2O[C@@H](C)CCCCO[C@H]1CN(C)C(=O)Nc1ccc(C(F)(F)F)cc1	.	.	.	.	1.1
COc1ccccc1N1CCN(C(=O)c2cc(-c3ccc(F)cc3)[nH]c2C)CC1	6.5	1.7	118.8*	-2.0	4.1
CO[C@H]1CN(C)C(=O)c2cc(NC(=O)c3ccc(F)cc3)ccc2OC[C@H](C)NC[C@H]1C	.	.	-8.4	.	4.0
Cc1ccccc1C(=O)Nc1c(C(=O)N2CCCC2)cnn1-c1ccccc1	2.6	8.7	61.1	-0.3	2.2
OCC1CCCN(C(=S)Nc2ccc(Nc3ccccc3)cc2)C1 (configuration not stated)	48.7	17.6	1.6	3.2	46.9*
Nc1ccc2oc(-c3ccccn3)nc2c1	47.5	.	2.6	44.0*	30.4
Cc1cc(Cl)ccc1OCCCC(=O)N1CCCCC1	99.7*	-1.2	0.6	.	60.5*
COc1ccc(NC(=S)NC(=NS(=O)(=O)c2ccc(Cl)cc2)c2ccccc2)cc1	56.7	-4.3	-12.1	12.9	112.9*
COc1ccc(NC(=O)N(C)C[C@@H]2OCCCC[C@H](C)Oc3ccc(NC(=O)Nc4ccc(F)cc4)cc3C(=O)N([C@@H](C)CO)C[C@@H]2C)cc1	.	.	.	.	5.9
O=C(NC1CCC(O)CC1)c1ccc(-c2ccc(Cl)cc2)o1 (configuration not stated)	73.7	2.8	-36.8	26.1	63.7*
COCCn1nnnc1C(c1ccccc1)N1CCN(Cc2ccc3c(c2)OCO3)CC1 (configuration not stated)	7.9	-12.0	108.3*	.	-4.3
Cc1ccc(NC(=O)c2ccc3nc[nH]c3c2)nc1	27.6	12.0	.	26.0	.
Nc1nnc(CC(=O)N/N=C/c2ccc(-c3cccc(C(=O)O)c3)o2)s1	8.1	21.0	.	37.8*	.
CC(=O)c1cccc(OCc2cc(C(=O)N(C)Cc3cnccn3)no2)c1	95.8*	-1.9	.	13.0	.
CC(C)c1cn(CC[C@@H]2CC[C@H](NC(=O)C3CCCC3)[C@@H](CO)O2)nn1	.	.	-1.7	.	-0.1
C#CCCc1cscc1/C=[N+](\[O-])c1ccc(C(=O)OCC)cc1	34.0	-10.3	11.5	0.6	61.7*
SMILES	MITF act	Rtt109 Vps75	C2C12 statin	Wnt bcat act	esBAF inh
C[C@H]1CN([C@@H](C)CO)C(=O)Cc2cc(NC(=O)Nc3ccc(F)cc3)ccc2O[C@@H]1CN(C)C(=O)Nc1cccc2ccccc12	.	.	21.2	.	1.4
COCC(C)n1c(C)cc(C(=O)COC(=O)c2n[nH]c3ccccc23)c1C (configuration not stated)	8.4	11.1	.	.	.
CCOC(=O)C1(Cc2cccc(OC)c2)CCCN(C(=O)CSC)C1 (configuration not stated)	.	8.4	-3.8	10.4	58.6*
Fc1ccc(NC(=S)Nc2ccc(Cl)cc2)cc1	-3.1	6.3	.	6.1	.
COc1ccc(C(=O)n2nc(C)cc2Nc2ccccc2)cc1	17.4	4.9	2.2	.	55.4*
CC(C)CC1C(C#N)=C(N)Oc2n[nH]c(-c3ccccc3)c21 (configuration not stated)	1.5	6.1	9.9	32.2*	0.1
Cc1cc(C)c(NC(=S)NC(=O)c2ccccc2)cc1C	.	.	.	33.9*	.
COCCNC(=O)c1cc(-c2ccc(-c3ccccc3)cc2)nc2ccccc12	49.3	-6.4	-13.1	9.4	47.4*
CCCNC(=O)C[C@H]1CC[C@@H]2[C@H](COc3ccc(NC(=O)c4cc(F)cc(F)c4)cc3C(=O)N2C)O1	.	.	-6.5	.	1.8
COc1ccccc1-c1ccc2c(c1)O[C@H](CN(C)S(=O)(=O)c1ccc(F)cc1)[C@@H](C)CN([C@@H](C)CO)S2(=O)=O	.	.	-26.3	.	-4.0
c1ccc(-c2nnc(-c3ccccn3)c(-c3ccccn3)n2)nc1	.	.	.	2.4	.
FC(F)(F)c1ccccc1/C=N/Nc1ccccn1	9.8	15.5	.	2.4	.
CCC(=O)OCC(=O)Nc1ccc(OC)cc1[N+](=O)[O-]	2.4	6.3	2.7	0.2	-8.5
Cc1ccc2c(c1)C1(C(=O)N2)N2CCCC2C(C(=O)c2ccc3ccccc3c2)C12C(=O)Nc1ccccc12 (configuration not stated)	16.1	1.2	-1.7	21.5	50.3*!
COc1ccc(C(=O)/C=C/c2ccccc2)c(OC)c1	38.0	2.7	-5.9	0.6	86.0*
C[C@@H]1CCCCO[C@@H](CN(C)S(=O)(=O)c2ccccc2)[C@@H](C)CN([C@@H](C)CO)C(=O)c2cc(NC(=O)Nc3ccc(C(F)(F)F)cc3)ccc2O1	.	.	.	.	0.0
O=C(CCCc1cccs1)Nc1nc2c(s1)CCCC2	.	-0.9	11.3	.	52.8*
O=C1OC2(CCCCC2)OC(=O)C1=CNc1ccc2c(c1)OCO2	35.2	-9.6	-17.6	.	56.6*
O=Cc1cn(-c2ccccc2)nc1-c1ccccc1	46.8	-3.7	-17.4	16.3	38.6
C[C@@H]1CN([C@H](C)CO)C(=O)c2cc(C3=CCCCC3)cnc2O[C@@H]1CN(C)Cc1ccccc1F	.	.	114.7*	.	0.6
CCOC(=O)c1cnc(SCc2ccc(C(C)(C)C)cc2)nc1N	.	-1.2	4.0	.	-1.7
CC(=O)c1ccc(OCc2cc(C(=O)N(C)Cc3ncc(C)[nH]3)no2)cc1	-7.8	9.1	-1.9	-3.1	1.3
Cc1cccc(-c2ncc(S(=O)(=O)C(C)(C)C)c(N)n2)c1	93.8*	0.6	-25.4	34.6*	67.7*
Nc1nonc1-c1noc(COc2ccccc2Cl)n1	113.4*	-4.8	.	42.8*	.
COCC(=O)Nc1ccc2c(c1)OC[C@H](C)N(C(=O)c1ccncc1)C[C@@H](C)[C@H](OC)CN(C)C2=O	.	.	-0.8	.	2.5
COC(=O)CSC1=C(C#N)C(c2ccc(C)cc2)C2=C(CCCC2=O)N1 (configuration not stated)	-7.6	-9.8	.	.	.

Screening data from PubChem BioAssay.
